Source: PubChem BioAssay (Broad Institute)
DYRK1A inh = inhibitors of rat Dyrk1A kinase; actives 0.43% (n = 310,000); ADP-Glo luminescence, NFATc1 peptide; Q63470; AID 504441; inhibition, % at 12.5 µM
Wnt bcat act = activates Wnt/beta-catenin signaling in a reporter cell assay; actives 1.2% (n = 300,000); activator, plate reader; activation, % at 9.35 µM; in the data active = activation above about 30%, passing the limit was not always enough
MITF TRPM1 HTS = activators of MITF-driven TRPM1 promoter activity in SK-MEL-5 cells; AID 588334; actives 0.75% (n = 300,000); SK-MEL-5 TRPM1-promoter luciferase, 24 h; % of positive control, neutral wells = 0; activation, % at 12.5 µM;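 active = mean activation of at least 80% with every replicate also reaching 80%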
miR122 inh = inhibitors of miR-122 in Huh7 cells | Huh7 miR-122 Renilla luciferase sensor, 48 h; neutral wells = 0, positive control = 100 | activation (reporter increase), % at 12.5 µM | actives 0.3% (n = 340,000);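 active = mean replicate activation score at least 90 and every replicate individually at or above 90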;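 note: higher luciferase means less miR-122 activity so hits act as miR-122 inhibitors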
NSD2 inh = inhibitors of human histone methyltransferase NSD2; actives 0.54% (n = 310,000); AID 743445; inhibition, % at 12.5 µM; O96028; NSD2 peptide methylation, AlphaScreen, 120 min
INS-1E GSIS act = primary screen for activators of insulin secretion dependent on glucose, INS-1E cells, GLuc reporter luminescence; activation, % at 16.6 µM; AID 743287; INS-1E GLuc reporter insulin secretion, 2-3 h; actives 0.61% (n = 370,000);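 active = lowest replicate activation of at least 40%, so every replicate reaches that level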
Large screens that a line does not name were inactive; [ ] = remark or other dose. Shown are actives, neighbours in structure and some others; about 2.4% of the full set was active somewhere. Cut-off read from the data, not from the text of the source, unless noted: active = inhibition above about 50%; inactive = the rest.

CCn1c(SCC(=O)NCc2ccc3c(c2)OCO3)nc2c(c1=O)SCC2	Wnt bcat act 30.7 (no result: miR122 inh)
C[C@H]1C/C=C\C[C@H](c2ccc3c(c2)OCO3)NC(=O)[C@H](c2ccccc2)CC(=O)N1	none (no result: DYRK1A inh, Wnt bcat act, MITF TRPM1 HTS, miR122 inh, NSD2 inh)
C[C@H]1CN([C@@H](C)CO)C(=O)c2cccc(NS(=O)(=O)c3cccs3)c2O[C@@H]1CN(C)Cc1ccncc1	none (no result: DYRK1A inh, Wnt bcat act, MITF TRPM1 HTS, NSD2 inh)
Nc1ccc(S(=O)(=O)c2ccccc2)nc1	none (no result: MITF TRPM1 HTS)
COCC#Cc1cnc2c(c1)C(=O)N([C@@H](C)CO)C[C@@H](C)[C@@H](CN(C)C(=O)Nc1ccccc1F)O2	none (no result: DYRK1A inh, Wnt bcat act, MITF TRPM1 HTS, NSD2 inh)
CC(C)NC(=O)N(C)C[C@H]1Oc2cc(-c3ccncc3)ccc2S(=O)(=O)N([C@@H](C)CO)C[C@H]1C	none (no result: DYRK1A inh, Wnt bcat act, MITF TRPM1 HTS, NSD2 inh)
N=c1oc2ccc(Cl)cc2cc1C(=O)Nc1ccc(F)cc1	Wnt bcat act 36.4
COc1cccc(-n2cnc3sc(-c4ccccc4)cc3c2=O)c1	MITF TRPM1 HTS 101 (no result: NSD2 inh)
COc1ccc(C(=O)NNC(=O)CSc2nnc(COc3ccccc3OC)n2C)cc1	INS-1E GSIS act 41 (no result: Wnt bcat act)
CCSc1nnc(NC(=O)c2csc3c2CCCC3)s1	INS-1E GSIS act 119.5 (no result: Wnt bcat act)
CCCCCn1c(N(C)Cc2ccccc2)nc2c1c(=O)[nH]c(=O)n2C	INS-1E GSIS act 40 (no result: NSD2 inh)
COc1ccc(NC(=O)Nc2ccc3c(c2)C(=O)N([C@H](C)CO)C[C@@H](C)[C@@H](CN(C)C(=O)CCCN(C)C)OCCCC[C@@H](C)O3)cc1	none (no result: DYRK1A inh, Wnt bcat act, MITF TRPM1 HTS, NSD2 inh)
Cc1cc(=O)oc2cc(NC(=O)c3ccc(OC(F)F)cc3)ccc12	MITF TRPM1 HTS 86 (no result: miR122 inh)
